Structures are written as SMILES. The campaign covered roughly 400,000 compounds. About 2,100 (0.53%) were called active. Roughly 14% stayed inconclusive and do not appear here. No rule for the calls is given here. This excerpt belongs to a sample that is enriched for actives.

Sequence of Ataxin-2 (Homo sapiens) (Q99700 whole entry): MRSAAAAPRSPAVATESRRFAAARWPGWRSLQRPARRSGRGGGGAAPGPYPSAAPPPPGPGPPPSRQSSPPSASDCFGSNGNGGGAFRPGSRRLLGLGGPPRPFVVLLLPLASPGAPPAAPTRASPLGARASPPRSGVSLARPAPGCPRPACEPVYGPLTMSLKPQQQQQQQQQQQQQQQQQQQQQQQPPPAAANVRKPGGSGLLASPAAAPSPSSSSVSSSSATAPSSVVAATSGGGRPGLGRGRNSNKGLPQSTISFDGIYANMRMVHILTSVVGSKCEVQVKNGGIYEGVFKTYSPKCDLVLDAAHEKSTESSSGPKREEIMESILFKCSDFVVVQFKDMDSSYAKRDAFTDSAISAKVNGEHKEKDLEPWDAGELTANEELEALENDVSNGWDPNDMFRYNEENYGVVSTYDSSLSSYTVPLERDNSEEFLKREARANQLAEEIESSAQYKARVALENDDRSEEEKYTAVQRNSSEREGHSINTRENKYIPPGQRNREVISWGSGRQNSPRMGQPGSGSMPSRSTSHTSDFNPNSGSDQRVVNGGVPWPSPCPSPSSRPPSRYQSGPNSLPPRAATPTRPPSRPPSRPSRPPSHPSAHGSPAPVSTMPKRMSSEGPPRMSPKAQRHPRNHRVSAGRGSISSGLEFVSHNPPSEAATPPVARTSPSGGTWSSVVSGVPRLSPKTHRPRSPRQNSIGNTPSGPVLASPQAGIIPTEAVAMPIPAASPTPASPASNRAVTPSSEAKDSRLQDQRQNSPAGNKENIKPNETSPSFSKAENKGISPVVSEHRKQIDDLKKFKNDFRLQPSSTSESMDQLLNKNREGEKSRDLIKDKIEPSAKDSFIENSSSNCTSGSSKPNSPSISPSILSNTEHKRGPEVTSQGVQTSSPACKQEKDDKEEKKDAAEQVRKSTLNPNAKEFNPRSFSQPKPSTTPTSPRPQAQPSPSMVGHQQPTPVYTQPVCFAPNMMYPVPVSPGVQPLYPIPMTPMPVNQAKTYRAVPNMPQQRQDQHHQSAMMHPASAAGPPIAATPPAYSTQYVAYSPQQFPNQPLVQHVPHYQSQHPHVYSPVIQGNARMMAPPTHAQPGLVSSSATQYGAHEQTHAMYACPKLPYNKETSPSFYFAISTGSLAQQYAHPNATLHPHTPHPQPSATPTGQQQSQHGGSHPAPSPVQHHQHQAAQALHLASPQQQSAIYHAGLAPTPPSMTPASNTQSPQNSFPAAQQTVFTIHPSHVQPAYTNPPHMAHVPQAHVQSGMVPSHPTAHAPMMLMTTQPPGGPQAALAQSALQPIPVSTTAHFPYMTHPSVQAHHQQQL

The assay concerns the target Ataxin-2 (Homo sapiens) (UniProt Q99700). The assay can be described thus: qHTS for Inhibitors of ATXN expression. Format: functional. On the technique in general: Quantitative high-throughput screening tests each substance at several concentrations.
On to `O=C(Cn1[nH]c(=O)c2ccccc2c1=O)OCC(=O)c1ccc(F)c(F)c1`, for which the Potency result was “inactive”.
Turning to `O=C(NCCOc1ccccc1Cl)c1cccc2c1C(=O)c1ccc(Cl)cc1S2(=O)=O`, the Potency is 35.5 µM (active).
In the case of `CC(C)(C)NC(=S)N/N=C\c1ccc(-c2ccc([N+](=O)[O-])cc2)o1`, the Potency result was “inactive”.
For `CN(C)CCCNC(=O)c1cc2sc3ccccc3c2s1` the value was “inactive”; for `COc1cc2ccc(=O)oc2c(O)c1O`, “inactive”.
As for `CC1CCN(c2nc(Cl)nc(Nc3ccc([N+](=O)[O-])cc3)n2)CC1`, the Potency is 39.8 µM (active).
For `Cc1c(O)ccc2cc(S(=O)(=O)c3ccccc3)c(=O)oc12`, the Potency result was “inactive”.
For `COc1ccc(/C=C2\SC(=S)N(CC(=O)NNC(=O)c3ccncc3)C2=O)cc1`, the Potency result was “inactive”.
Take `O=C(NCC(c1ccco1)N1CCCC1)c1cc(S(=O)(=O)N2CCOCC2)ccc1Cl` (centres undefined): the Potency result is “inactive”.
As for `Cn1c2nc(=O)[nH]c(=O)c-2cc2ccccc21`, the Potency entry was “inactive”.
For `CN(C(=O)c1cccc(NC(=O)Cc2ccc(NC(=O)C3CCCN(C(=O)CCc4ccccc4)C3)cc2)c1)C1CCCCC1` (centres undefined), the Potency was 17.8 µM (active).
With `Cc1ccc2c(CN(C)Cc3cccc(Cl)c3)cc(=O)oc2c1C`, the Potency result is “inactive”.
As to `O=C(CCl)Nc1ccc(S(=O)(=O)NC2=NCCCCC2)cc1`, the Potency was 13.4 µM (active).
Regarding `CCCCCCn1c(=O)n2n(c1=O)[C@@H]1CN(S(=O)(=O)c3ccc(C)cc3)C[C@]1(O)[C@@H](OC(=O)NCc1ccccc1F)C2`, the Potency is 35.5 µM (active).
The value for `CC1(C(=O)NNC(=O)c2ccc(=O)oc2)CC1Br` (centres undefined) was “inactive”; that for `O=C(NCc1ccccc1Cl)C1CCCO1` (centres undefined) was “inactive”; that for `Cc1[nH]c2ccccc2c1SCC(=O)N1CCCCC1` was “inactive”.
`O=C1c2ccc(Cl)cc2S(=O)(=O)c2cccc(C(=O)N3CCC(Cc4ccccc4)CC3)c21`: the Potency was 31.6 µM (active).
For `CCOc1ccc(NS(=O)(=O)c2ccc(C(=O)NCC3CCCO3)cc2)cc1` (centres undefined) the value was “inactive”; for `Cc1nc(NCC2CC2)c2nnn(Cc3ccccc3)c2n1`, “inactive”; for `C=CCN1CCN(C(=O)CSc2ccccc2)CC1`, “inactive”.
For `CN(CCC#N)C(=O)COC(=O)c1c2c(nc3ccccc13)/C(=C/c1ccco1)CC2` the value was “inactive”; for `Cc1cc(-c2ccc(Br)s2)nc(-n2cccc2)n1`, “inactive”; for `CCN(CC)CCNC(=O)c1cc(-c2ccc(Br)s2)nc2ccccc12`, 39.8 µM (active).
Take `O=C(Nc1ccc(N2CCN(C(=O)c3ccco3)CC2)cc1)c1cc(Br)ccc1Cl`: the Potency is 35.5 µM (active).
Turning to `O=C(O)C1CCN(c2nc(-c3ccccc3)c3cc(Br)ccc3n2)CC1`, the Potency entry was “inactive”.
On to `CCOC(=O)c1cnn2c(O)cc(C)nc12`, for which the Potency entry is “inactive”.
Turning to `CC(C)n1nc(C(=O)NNC(=O)c2ccc(OC(F)F)cc2)c2ccccc2c1=O`, the Potency result was “inactive”.
In the case of `O=C(OC1CCOC1=O)c1cc(-c2cccs2)nc2ccccc12` (centres undefined), the Potency result was “inactive”.
On to `O=S(=O)(NC1CCSc2ccccc21)c1ccc(Cl)nc1` (centres undefined), for which the Potency result was “inactive”.
For `Cc1c(C)c2cc3c(c(C)c2oc1=O)OCN(CCc1ccc(F)cc1)C3`, the Potency result is “inactive”.
For the compound `COc1ccccc1[C@@H]1C(c2cccc(C)c2)=NN(c2ccccc2)[C@H]1C(=O)N1CCOC1=O`, the Potency result is “inactive”.
As for `O=C(C=Cc1ccccc1)CC(c1ccccc1)N1CCOCC1` (centres undefined), the Potency is 28.2 µM (active).
For `Cc1c(C(=O)/C=C/N(C)C)nnn1-c1ccc(Cl)cc1C#N` the value was “inactive”; for `Cc1c(Cl)cccc1NC(=O)CNC(=O)CCS(=O)(=O)c1ccc(F)cc1`, “inactive”.
As for `CN(C)C(=O)c1coc2nc3ccccc3nc12`, the Potency entry was “inactive”.
For `NC(=O)c1sc2nnc(-c3ccccc3)c(-c3ccccc3)c2c1N` the value was “inactive”.
Take `Cc1csc(NC(=O)C2CCN(C(=O)c3ccccc3C)CC2)n1`: the Potency result was “inactive”.
For `C/C(=N\Nc1cccc(C(F)(F)F)c1)c1ccc(O)cc1` the value was “inactive”; for `Clc1cccc(Cc2c(-c3ccco3)nc3ccc(Cl)cn23)c1`, 28.2 µM (active).
On to `Cc1onc(-c2c(Cl)cccc2Cl)c1C(=O)NNC(=O)c1c(-c2c(Cl)cccc2Cl)noc1C`, for which the Potency entry was “inactive”.
As for `COc1cc(OC)c(NC(=O)C(C)n2nc(-c3ccc(C)c(C)c3)ccc2=O)cc1Cl` (centres undefined), the Potency was 35.5 µM (active).
Take `CC1CCN(S(=O)(=O)c2ccc3nc(Nc4cccc(F)c4)ccc3c2)CC1`: the Potency is 35.5 µM (active).
For `c1cn2c(NC3CCCCC3)c(-c3ccc(SC4CCCCC4)cc3)nc2cn1`, the Potency result is “inactive”.
With `O=C1CSc2ccc(S(=O)(=O)NCc3ccc(F)cc3)cc2N1`, the Potency entry is “inactive”.
For `Cc1cccc(C(=O)N2CCC(=O)N([C@H](COCc3ccc(Cl)cc3)Cc3ccccc3)CC2)c1`, the Potency was 39.8 µM (active).
For `CCOc1ccc(C(=O)COC(=O)Cn2[nH]c(=O)c3ccccc3c2=O)cc1` the value was “inactive”.
In the case of `Oc1cc(NC2CCCCC2)nc(O)n1`, the Potency result was “inactive”.
With `Cc1ccc(S(=O)(=O)c2cc3c(=O)n4ccccc4nc3n(Cc3ccco3)c2=N)cc1`, the Potency result is “inactive”.
Regarding `CCN1C(=O)c2cccc3c(S(=O)(=O)NCC4CCCO4)ccc1c23` (centres undefined), the Potency result is “inactive”.
On to `COc1ccc(C2CC(c3ccccc3)=NN2C(=O)c2ccc(Cl)c([N+](=O)[O-])c2)cc1` (centres undefined), for which the Potency was 31.6 µM (active).
In the case of `COc1ccc(C(=O)C2CCCN(C(=O)c3csc(SC)n3)C2)cc1F` (centres undefined), the Potency result is “inactive”.
For `CC1CCc2nc(/C(C#N)=C/c3cccnc3)sc2C1` (centres undefined), the Potency entry is “inactive”.
The value for `CCOC(=O)C(C(=O)c1ccccc1)C(c1ccccc1)c1nccc2ccccc12` (centres undefined) was “inactive”; that for `CCOc1ccc(CCNC(=O)c2cccc(NC3=NC4CS(=O)(=O)CC4S3)c2)cc1` (centres undefined) was “inactive”; that for `N=c1c(C(=O)NC2CCCCC2)cc2c(=O)n3ccccc3nc2n1Cc1ccccc1` was “inactive”.
The value for `O=C(Nc1nc2ccc([N+](=O)[O-])cc2s1)c1ccc(S(=O)(=O)N2CCCc3ccccc32)cc1` was “inactive”; that for `C[C@H](NC(=O)c1[nH]cnc1C(=O)NCc1ccc(CNC(=O)OC(C)(C)C)cc1)C(=O)OCc1ccccc1` was 25.1 µM (active); that for `Cc1ccc(-c2nnn3c2nc(NCCc2ccc(S(N)(=O)=O)cc2)c2ccccc23)cc1` was “inactive”.
For `CCCCNC(=O)C(C)N(CCN(C)C)C(=O)CCCN1C(=O)NC(c2ccc(Cl)cc2)C(C(=O)OCc2ccccc2)=C1C` (centres undefined) the value was 25.1 µM (active); for `c1ccc(-c2cn3nc(-c4ccccc4)c(-c4ccccc4)nc3n2)cc1`, “inactive”; for `COC(=O)Cc1csc(N/C=C2/C(=O)N(c3cccc(C(F)(F)F)c3)C(=O)c3ccccc32)n1`, “inactive”.
As for `CC1CCC2C(=O)N(c3ccc(C(=O)Oc4cccc5cccnc45)cc3)C(=O)C2C1` (centres undefined), the Potency entry is “inactive”.
Take `COc1ccc(C2CC(c3ccccc3Cl)=NN2c2ccc(S(N)(=O)=O)cc2)cc1` (centres undefined): the Potency entry was “inactive”.
`CCOC(=O)C1=C(N)Oc2cc(O)ccc2C1c1ccc(F)cc1F` (centres undefined): the Potency result was “inactive”.
For `CC(C)CC1C(=O)N(Cc2cn(CCC3OCCO3)nn2)CCS(=O)(=O)N1Cc1ccc(-c2ccc(Cl)c(Cl)c2)cc1` (centres undefined) the value was 39.8 µM (active); for `COc1ccccc1OCCCC(=O)NCc1ccco1`, “inactive”; for `Cc1ccc(S(=O)(=O)Oc2ccc(C3C4=C(CCCC4=O)N(CCC(=O)O)C4=C3C(=O)CCC4)cc2Cl)cc1`, “inactive”.
Turning to `O=C(Nc1nc2ccccc2s1)c1cc2c(s1)-c1ccccc1OC2`, the Potency entry was “inactive”.
For `O=C(CN1C(=O)CCC1=O)Nc1nc(-c2ccc3ccccc3c2)cs1`, the Potency entry is “inactive”.
Take `C/C(=N\NC(=O)C1=NNC(=O)C1C)c1cccs1` (centres undefined): the Potency result was “inactive”.
For `CC1=C(C(=O)N(C(C)C)C(C)C)CC(CC(=O)NCCCCc2ccccc2)C(=O)N1CCC1=CCCCC1` (centres undefined) the value was 39.8 µM (active); for `Cc1oc(-c2ccccc2F)nc1C[S+]([O-])CC(=O)NCc1ccc(F)cc1` (centres undefined), “inactive”; for `COc1ccccc1-c1cc(SC)c(C#N)c(=O)o1`, 35.5 µM (active).

For the origin of these results see ChEMBL document CHEMBL1201862, “PubChem BioAssay data set” (2004).
